Sm TGR inh – S. mansoni TGR enzyme inhibition | Q962Y6 | purified TGR, DTNB reduction, TNB absorbance 405 nm | Potency, µM (series often up to 114 µM), without a hit: at the top dose activity change, negative = inhibition, actives largely listed as inhibitors | actives 3% (n = 360,000); also: potency is read from the fitted curve at half-maximal effect; % is scaled to controls: 0 for no effect and ±100 for the full control effect; nearly all actives have a fitted effect of over 60% in size
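First, TGR (20 nM dispensed) and NADPH were mixed with compound. Second, a 15 min room-temperature incubation followed. Third, further NADPH and then DTNB were added to start the reaction. Finally, TNB absorbance was monitored kinetically.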
Pf growth 96h – inhibits malaria parasite growth, 96 h; P. falciparum luciferase reporter growth, 96 h; actives 6.9% (n = 320,000); Potency, µM (highest dose often 28.7 µM), for the others: at the top dose activity change, negative = inhibition, usual class: inhibitors; also: potency is read from the fitted curve at half-maximal effect; % is scaled to controls: 0 for no effect and ±100 for the full control effect
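Readout is luminescence from an integrated firefly luciferase in P. falciparum. Red cells, 2% hematocrit and 0.05% parasitemia final, were cultured with compound through two parasite generations (96 hours) at 37 C, 5% CO2.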
Cycloheximide cs – counter-screen hit for Shiga toxin inhibitors, cycloheximide. AID 2314. cell reporter, cycloheximide protein synthesis inhibition counterscreen. max response, %. actives 12% (n = 300,000); in the data active = max response mostly above about 13%, no sharp cut-off; inactive = mostly below about 14%; also: read at 38.3 µM for the half of the compounds with a filed dose; 0% is about no effect
Pf growth 48h – inhibits P. falciparum growth in the first generation, 48 h; actives 5.9% (n = 310,000); Potency, µM (titrated, usually from 28.7 µM), without a hit: at the top dose activity change, negative = inhibition, usual class: inhibitors; P. falciparum luciferase growth in erythrocytes, 48 h; also: potency is read from the fitted curve at half-maximal effect; % is scaled to controls: 0 for no effect and ±100 for the full control effect
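Firefly luciferase activity from engineered P. falciparum reports growth; inhibitors lower the luminescent signal. Cultures contained 2% hematocrit erythrocytes at 0.1% final parasitemia.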
NS1 inh – inhibitors of influenza NS1 protein function. Potency, µM (top dose mostly 46.1 µM), for the others: top-dose activity, positive = more growth. actives 0.4% (n = 270,000); calls by dose curve; also: potency is read from the fitted curve at half-maximal effect; actives are rising curves; nearly all actives have a fitted effect of over 50% in size
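Read-out: OD600 growth recovery of NS1-expressing budding yeast. Cells grown overnight at 30C in -URA glucose medium, washed, resuspended and diluted 1:100 in 2% galactose assay medium, pH 6.0. Same strain lacking NS1 served as positive control.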
Shiga inhibitor – inhibitors of Shiga toxin in Vero cells; inhibition, % at 38.7 µM; Vero cells, Shiga toxin protein synthesis inhibition reporter; actives 9.2% (n = 290,000); in the data active = inhibition mostly above about 28%, no sharp cut-off; inactive = mostly below about 43%; also: 0% is about no effect
* hit, by the source's call; ? = inconclusive; · = not tested or not shown; [ ] = dose if it differs, or a comment. Sampled rows, rich in hits. Any-hit rate of the full collection: about 21%. Unless noted, calls follow the shape of the dose curve; as a rule, active = well fitted curve in the direction sought with a large enough effect; inconclusive = small, poorly fitted or top-dose-only effect, or another doubt; inactive = no such curve, though single readings can be large; an effect the other way counts as inactive or inconclusive.

SMILES	Sm TGR inh	Pf growth 96h	Cycloheximide cs	Pf growth 48h	NS1 inh	Shiga inhibitor
CCc1ccccc1N(CC)C(=O)c1cc2c(s1)-c1ccccc1OC2	-6%	·	·	·	·	·
CCOC(=O)N1CCN(C(=S)NCCOC)CC1	13%	20%	0	·	2%	-2
Cc1cccc(/C=N/NC(=O)c2cccc(Cl)c2)n1	0%	-5%	16*	0%	-5%	46
O=C1/C(=C/c2ccco2)CCc2ccccc21	?	?	77*	338%	-2%	61*
COC(=O)CCCCCn1c(-c2ccccc2)cn2c3c(=O)n(C)c(=O)n(C)c3nc12	1%	·	·	·	·	·
c1ccc2c(c1)nc(N1CCN(C3CCCCC3)CC1)c1nnnn12	-5%	8%	2	35%	-3%	20
Cc1ccccc1/C=C/c1nc2ccccc2c(=O)n1Cc1ccccc1	3%	10µM*	-3	?	5%	8
CCOC(=O)c1ccc(NC(=O)CCC(=O)N2Cc3ccccc3Oc3ncccc32)cc1	-11%	·	·	·	·	·
CC(=O)Nc1ccc(S(=O)(=O)NCc2ccc(C(=O)NC(C)c3ccccc3)cc2)cc1 (stereo not drawn)	5%	·	-2	-12%	-2%	-9
CN(C)c1ccc(NC(=O)COC(=O)c2cc(=O)c3ccccc3o2)cc1	?	29%	-1	33%	9%	13
O=C(OCc1nnc(-c2ccccc2)o1)c1ccccc1	1%	36%	29*	55%	-6%	90*
CC(C)Nc1nc(Cl)nc(NNC(=O)C(C)Oc2ccccc2)n1 (stereo not drawn)	30%	1.7µM*	-3	-14%	-4%	-20
CC(C)(C)c1ccc(-c2noc(CCC(=O)NCC3CCCO3)n2)cc1 (stereo not drawn)	-16%	307%	43*	·	-3%	55
O=c1c2ccccc2[nH]c(=S)n1Cc1ccccc1	-1%	?	-1	0%	21%	·
Cc1ccc2c(=O)cc(C(=O)Nc3sc4c(c3C(=O)NCc3ccco3)CCC4)oc2c1C	8%	·	·	·	·	·
Cc1ccccc1NC(=O)C1Cc2ccccc2CN1C(=O)OCc1ccccc1 (stereo not drawn)	3%	13µM*	-3	-23%	-13%	12
COc1cc(CNCc2ccco2)cc(OC)c1O	16µM*	26%	-2	28%	18%	·
CCOC(=O)C1CCN(C(=O)Cn2ncc3c([nH]c4ccc(C)cc43)c2=O)CC1	7%	·	·	·	·	·
COc1ccc(N2C(=NC(=O)C3CC3)SC3CS(=O)(=O)CC32)cc1Cl (stereo not drawn)	3%	16%	-1	4%	7%	-3
COc1ccccc1NC(=O)c1cc(S(=O)(=O)N(C)C2CCCCC2)ccc1F	12%	·	·	·	·	·
CCc1cc(C(c2cccc(OC)c2)N2CCOCC2)c(NC(=O)c2ccccc2)s1 (stereo not drawn)	?	?	38*	?	-10%	61
CCOC(=O)c1c(-c2ccccc2)csc1NC(=O)CSc1nc(C)cc(C)n1	0%	?	-5	13µM*	-25%	-6
Cc1ccc(S(=O)(=O)c2nnn3c2nc(NCCc2ccccc2)c2sccc23)cc1	3%	·	·	·	·	·
COc1cccc(CN2CCN(Cc3[nH]c4ccccc4c3C)CC2CCO)c1 (stereo not drawn)	-5%[57.1 µM]	3%	-4	-63%	?	-18
CC(C)c1ccc(C2NC(=O)c3ccccc3O2)cc1 (stereo not drawn)	-9%	11%	19*	17%	-20%	101*
COc1ccc(-c2nnc(NC(=O)c3ccco3)s2)cc1	-14%	9%	27*	81%	-11%	53
CCc1nnc(SCc2nc(-c3ccc(OC)c(OC)c3)oc2C)c2cc3sc(C)cc3n12	-8%	·	·	·	·	·
CCOc1ccc(C(O)(c2ccccc2)C(CN2CCCC2)c2ccccc2)cc1 (stereo not drawn)	2%	121%	-2	12µM*	1%	20
O=C(CCNS(=O)(=O)c1ccc(Br)s1)NCc1ccc2c(c1)OCO2	6%	8%	12	3%	·	-6
CCOC(=O)c1ccccc1NC(=O)Cn1c(=O)n(Cc2nc(C)no2)c(=O)c2ccccc21	-1%	·	·	·	·	·

Screening data as filed in PubChem.
